Screening results deposited in PubChem by several laboratories.
In the library only some 4.6% were active in any assay of this set; here they are far more common.
PfHsp90 yeast 2 = growth inhibition of yeast expressing Plasmodium Hsp90; AID 504621; 0.32% of 310,000 active; S. cerevisiae expressing PfHsp90, BacTiter-Glo ATP, 48 h; yeast lacking PDR1 and PDR3 efflux regulators; inhibition, % at 9.4 µM;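 active means every replicate shows inhibition above about 80%, whatever the replicate mean, limit read from the data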
tim23-1 inh = inhibits growth of tim23-1 mutant yeast; inhibition, % at 20 µM; S. cerevisiae tim23-1 growth, BacTiter-Glo luminescence, 24 h; 1.3% of 330,000 active;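 active means growth inhibition of the mutant yeast at or above 50%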;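 further: temperature-sensitive mutant grown at 25 °C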
SKKanGAS inh = inhibitors of SKKanGAS S. pyogenes growth in kanamycin (SK-promoter or general growth effect); inhibition, % at 7.5 µM; 1.3% of 300,000 active; BacTiter-Glo, 6 h;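 active means mean replicate score, as percent of positive control median, at least 50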;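 further: strain carries kanamycin resistance gene driven by streptokinase promoter and grows in 40 µg/ml kanamycin; loss of luminescence reflects streptokinase promoter inhibition or plain growth inhibition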
tim10-1 inh = growth inhibitors of tim10-1 mutant yeast. S. cerevisiae tim10-1 ts strain growth, BacTiter-Glo, 24 h. inhibition, % at 20 µM. 2.2% of 330,000 active;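 active means inhibition of at least 40%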;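 further: mutant grown at 25 °C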
TIM10 inh = growth inhibitors of TIM10 yeast strain; S. cerevisiae TIM10 strain growth, BacTiter-Glo luminescence, 24 h; inhibition, % at 10 µM; 1.4% of 330,000 active;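 active means inhibition of 40% or more at the single tested concentration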;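 further: wild-type TIM10 isogenic control strain grown at permissive 25 °C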
NALP3 yeast inh = blocks the NALP3 inflammasome reconstituted in yeast; Yeast reconstituted NLRP3/ASC/caspase-1, beta-gal luminescence, 24 h; inhibition, % at 10 µM; 0.39% of 330,000 active; AID 2825;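 active means inhibition of 50% or more; inactive means inhibition below 50%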
tim23-1 confirm = confirmation of tim23-1 mutant yeast growth inhibitors; shares compounds with tim23-1 inh; AID 463218; inhibition, % at 20 µM; 83% of 4,400 active; S. cerevisiae tim23-1 growth, BacTiter-Glo luminescence, 24 h;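 active means inhibition above about 39% in either of two replicate wells at 20 µM, limit read from the data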;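 further: temperature-sensitive tim23-1 mutant grown at 25 °C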
Large screens that a line does not name were inactive (follow-up assays come after a bar, where shown); ! = not confirmed by another sample.

CCN(CC)c1nc(-c2ccccc2)nc2ccccc12	tim23-1 inh 51 | tim23-1 confirm 43
O=C1C(NS(=O)(=O)c2cccs2)=C(N2CCN(Cc3ccccc3)CC2)C(=O)c2ccccc21	tim23-1 inh 53 | tim23-1 confirm inactive
CC(=O)Nc1ccc(C2CC(c3ccc(Cl)cc3)=NN2c2ccccc2)cc1 (stereo not given)	tim23-1 inh 63 | tim23-1 confirm 42
CC(C)(C)C(=O)C(Cl)C(=O)Nc1ccccc1 (stereo not given)	PfHsp90 yeast 2 107, tim23-1 inh 70 | tim23-1 confirm inactive
COc1ccc(C(=O)Nc2ccc(Nc3ccccc3)cc2)cc1[N+](=O)[O-]	tim23-1 inh 52 | tim23-1 confirm inactive
CCSc1nnc(NC(=O)C2CC(=O)N(Cc3ccc(C)cc3)C2)s1 (stereo not given)	none (no result: PfHsp90 yeast 2)
Cc1nc2scc(C)n2c(=O)c1S(=O)(=O)Nc1ccc(OC(F)(F)F)cc1	tim23-1 inh 60.0 | tim23-1 confirm 64.5
c1ccc2c3c([nH]c2c1)-c1[nH]ncc1CC3	tim23-1 inh 61 | tim23-1 confirm inactive
COc1ccc(S(=O)(=O)Nc2ccccc2C(N)=O)cc1OC	none
Cc1ccc(-c2ccc(/C=C3\C(=O)ON=C3c3ccccc3)o2)c([N+](=O)[O-])c1	tim23-1 inh 70 | tim23-1 confirm 67
O=C(CCl)c1ccc2[nH]c(=O)oc2c1	none
COCCCn1c(=O)c2ccccc2n(Cc2ccccc2C)c1=O	none
COc1cccc(C(=O)Nc2cccc(-c3ccccc3)c2)c1	tim23-1 inh 55 | tim23-1 confirm 49
COc1ccc(CCC(=O)Nc2ccc(N3CCOCC3)c(S(=O)(=O)Nc3ccc(OC)cc3)c2)cc1	none (no result: tim23-1 inh, SKKanGAS inh, tim10-1 inh, TIM10 inh, NALP3 yeast inh)
Cc1cccc(NC(=S)N/N=C/c2c[nH]c3ccccc23)c1	tim23-1 inh 64 | tim23-1 confirm inactive
COc1ccc(C(C[N+](=O)[O-])c2c(C)[nH]n(-c3ccccc3)c2=O)cc1 (stereo not given)	PfHsp90 yeast 2 117, tim23-1 inh 76 | tim23-1 confirm 67
O=C(NOCc1ccccc1)c1coc(-c2ccccc2)n1	tim23-1 inh 60.1 (no result: SKKanGAS inh, NALP3 yeast inh) | tim23-1 confirm inactive
N/C(=N\OC(=O)C1CCCCC1)c1ccncc1	none
C/C(=N\O)c1c(C)c2ccccc2n1C	none
CCOc1ccc(N(C(=O)CNC(=O)c2cccs2)C(C(=O)NCC2CCCO2)c2ccc(OC)c(OC)c2)cc1 (stereo not given)	none
OC1COC(c2ccccc2)OC1C1OC(c2ccccc2)OCC1O (stereo not given)	none (no result: tim23-1 inh, SKKanGAS inh, tim10-1 inh, TIM10 inh, NALP3 yeast inh)
CCNC(=S)NNC(=O)c1ccccc1OC(F)F	none
Cc1cc(C(=O)c2ccccc2)c(NC(=O)CCl)s1	tim23-1 inh 55 | tim23-1 confirm inactive
CC(=O)c1ccc(OC(=O)C2CSC3(C)CCC(=O)N23)cc1 (stereo not given)	none (no result: SKKanGAS inh)
CCc1ccc(NC(=O)c2ccc3nc(N)sc3c2)cc1	tim23-1 inh 54 | tim23-1 confirm inactive
O=Cc1ccccc1OCc1ccc2c(c1)OCO2	tim23-1 inh 56.9 | tim23-1 confirm 56.1
CCOc1ccc(NC(=O)COc2ccc3c(c2)CCC3)cc1OC	none (no result: SKKanGAS inh)
O=C(CN1C(=O)NC2(CCc3ccccc32)C1=O)c1ccc(Cl)cc1 (stereo not given)	none
Cc1ccc(NC(=S)Nc2ccc3cn[nH]c3c2)cc1C	none (no result: SKKanGAS inh)
O=C(Nc1ccc2c(c1)OCCO2)c1ccccc1F	tim23-1 inh 66 | tim23-1 confirm 40
COc1ccc(C(F)(F)F)cc1N/C=C/c1nnnn1-c1ccc2ccccc2c1	none
Cc1ccc(C(=O)CSC2=C(C#N)C(c3ccco3)C3=C(CC(C)(C)CC3=O)N2)cc1 (stereo not given)	none
Oc1ccccc1C1NN=C(c2ccccc2)S1 (stereo not given)	tim23-1 inh 58 | tim23-1 confirm 54
COC(=O)c1sc(NC(=O)c2cc(-c3ccccc3)nc3ccccc23)c(C#N)c1C	none (no result: PfHsp90 yeast 2)
Cc1ccccc1C(=O)Oc1ccc(Sc2ccc(O)cc2)cc1	tim23-1 inh 57, SKKanGAS inh 96 (no result: PfHsp90 yeast 2) | tim23-1 confirm inactive
CCOC(=O)N1CCN(C(=S)Nc2cc(S(=O)(=O)N3CCOCC3)ccc2Cl)CC1	none
COc1ccc(Cl)cc1C(=O)NNC(=O)C1CCCO1 (stereo not given)	none (no result: SKKanGAS inh)
